{"source": "PubChem BioAssay (NCATS)", "note": "Inconclusive results are not listed. Activity calls are given as the source filed them. Unless noted, calls follow the shape of the dose curve; as a rule, active = well fitted curve in the direction sought with a large enough effect; inconclusive = small, poorly fitted or top-dose-only effect, or another doubt; inactive = no such curve, though single readings can be large; an effect the other way counts as inactive or inconclusive. Peptide text beside a SMILES is read from it."}
{"target": "ATP-dependent 6-phosphofructokinase (Trypanosoma brucei brucei) (UniProt O15648)", "sequence (O15648 whole entry, looked up)": "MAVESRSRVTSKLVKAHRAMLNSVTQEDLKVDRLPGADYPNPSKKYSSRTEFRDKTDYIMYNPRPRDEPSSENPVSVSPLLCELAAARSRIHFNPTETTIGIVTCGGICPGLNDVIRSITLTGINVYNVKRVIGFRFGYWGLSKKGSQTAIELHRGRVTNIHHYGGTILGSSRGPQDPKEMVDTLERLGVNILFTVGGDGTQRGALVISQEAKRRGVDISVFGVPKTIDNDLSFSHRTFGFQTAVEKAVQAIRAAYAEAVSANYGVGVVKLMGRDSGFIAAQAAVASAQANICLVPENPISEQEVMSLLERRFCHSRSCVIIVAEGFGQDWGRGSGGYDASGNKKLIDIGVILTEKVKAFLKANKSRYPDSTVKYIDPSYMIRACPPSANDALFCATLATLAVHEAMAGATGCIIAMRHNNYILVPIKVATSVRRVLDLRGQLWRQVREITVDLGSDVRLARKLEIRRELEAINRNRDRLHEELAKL", "assay": "qHTS Assay to Find Inhibitors of T. brucei phosphofructokinase: hit validation (AID 492961);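 also: luminescence reports ADP formed as PFK phosphorylates fructose-6-phosphate with ATP; % is scaled to controls: 0 for no effect and ±100 for the full control effect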", "conditions": "T. brucei PFK, ADP-Glo luminescence; series mostly up to 51.4 µM; activity change, negative = inhibition: at the top concentration", "in_short": "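Compounds titrated; %activity normalized to 0x and 1x enzyme controls, curve-fitted. Readout: ADP-Glo luminescence after 45 min room-temperature reaction of 1.25 nM PFK, 0.1 mM ATP, 0.5 mM F6P, pH 8.0.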"}
{"smiles": "CCOc1cc(CC(=O)N[C@@H](CC(C)C)c2ccccc2N2CCCCC2)ccc1C(=O)O", "activity change, negative = inhibition": "6.63% [at 24.3 µM] (inactive)"}
{"smiles": "CN(C)CCc1c[nH]c2ccc(Cn3cncn3)cc12", "activity change, negative = inhibition": "-13% (inactive)"}
{"smiles": "CCCc1cc(=O)[nH]c(=S)[nH]1", "activity change, negative = inhibition": "7.26% (inactive)"}
{"target": "Ubiquitin carboxyl-terminal hydrolase 1 (Homo sapiens) (UniProt O94782)", "sequence (O94782 whole entry, looked up)": "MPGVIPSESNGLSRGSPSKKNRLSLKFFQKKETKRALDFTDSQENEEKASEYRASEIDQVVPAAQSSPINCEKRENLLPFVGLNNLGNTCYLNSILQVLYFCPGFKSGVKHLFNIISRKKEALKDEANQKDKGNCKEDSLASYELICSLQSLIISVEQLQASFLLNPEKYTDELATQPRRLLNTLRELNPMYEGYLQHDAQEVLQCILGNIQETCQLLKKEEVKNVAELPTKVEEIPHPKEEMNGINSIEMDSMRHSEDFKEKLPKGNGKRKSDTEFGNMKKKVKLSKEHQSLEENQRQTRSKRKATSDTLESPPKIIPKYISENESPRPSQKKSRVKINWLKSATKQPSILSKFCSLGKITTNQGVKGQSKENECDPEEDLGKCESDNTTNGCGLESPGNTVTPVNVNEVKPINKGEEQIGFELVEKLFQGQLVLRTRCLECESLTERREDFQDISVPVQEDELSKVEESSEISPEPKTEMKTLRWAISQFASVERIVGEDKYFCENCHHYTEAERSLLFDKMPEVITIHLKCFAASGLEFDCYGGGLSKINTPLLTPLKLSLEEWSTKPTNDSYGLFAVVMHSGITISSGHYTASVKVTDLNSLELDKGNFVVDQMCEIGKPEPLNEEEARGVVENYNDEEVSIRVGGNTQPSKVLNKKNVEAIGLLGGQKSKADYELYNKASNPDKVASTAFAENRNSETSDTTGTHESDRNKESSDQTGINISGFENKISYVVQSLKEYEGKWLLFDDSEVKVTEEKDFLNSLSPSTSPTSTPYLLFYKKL", "assay": "Inhibitors of USP1/UAF1: Pilot qHTS (AID 504865); also: nearly all actives have a fitted effect of over 35% in size; also: potency is read from the fitted curve at half-maximal effect;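 as to activity change, negative = inhibition: rhodamine fluorescence freed from ubiquitin-rhodamine substrate followed over time; top concentration of the series differs between compounds; % is scaled to controls: 0 for no effect and ±100 for the full control effect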", "conditions": "purified USP1/UAF1, Ub-rhodamine cleavage fluorescence; series mostly up to 114 µM; activity change, negative = inhibition: at the top concentration", "in_short": "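USP1/UAF1 complex at 1 nM preincubated 15 min at room temperature with compound, then Ub-Rho substrate added at 150 nM final. Fluorescence (480/540 nm) read kinetically in 50 mM HEPES pH 7.8, 0.5 mM EDTA, 1 mM TCEP, 0.1 mg/ml BSA, 0.01% Tween-20.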"}
{"smiles": "N=C(N)c1ccc2cc(OC(=O)c3ccc(N=C(N)N)cc3)ccc2c1", "activity change, negative = inhibition": "-12.9% (inactive)"}
{"smiles": "CCc1nc(N)nc(N)c1-c1ccc(Cl)cc1", "Potency": "inactive"}
{"smiles": "N=C(N=C(N)N)N1CCOCC1", "activity change, negative = inhibition": "6.17% [at 54.9 µM] (inactive)"}
{"smiles": "c1ccc2[nH]c(-c3cscn3)nc2c1", "Potency": "inactive"}
{"smiles": "COCCCOc1ccnc(CS(=O)c2nc3ccccc3[nH]2)c1C", "note": "(stereo not given)", "activity change, negative = inhibition": "-0.179% (inactive)"}
{"smiles": "CCCOc1ccc2nc(NC(=O)OC)[nH]c2c1", "activity change, negative = inhibition": "-2.58% (inactive)"}
{"smiles": "CCOc1cc(CC(=O)N[C@@H](CC(C)C)c2ccccc2N2CCCCC2)ccc1C(=O)O", "activity change, negative = inhibition": "2.94% [at 54.9 µM] (inactive)"}
{"smiles": "S=c1nc[nH]c2nc[nH]c12", "activity change, negative = inhibition": "-8.81% (inactive)"}
{"smiles": "Cc1cc2c(s1)Nc1ccccc1N=C2N1CCN(C)CC1", "Potency": "inactive"}
{"smiles": "Cc1ccc(S(=O)(=O)NC(=O)NN2CC3CCCC3C2)cc1", "note": "(stereo not given)", "Potency": "inactive"}
{"smiles": "CN(C)CCc1c[nH]c2ccc(Cn3cncn3)cc12", "activity change, negative = inhibition": "-4.36% (inactive)"}
{"smiles": "Oc1ccc(OCc2ccccc2)cc1", "activity change, negative = inhibition": "-7.62% [at 54.9 µM] (inactive)"}
{"smiles": "O=C(OC1C[C@H]2CC[C@@H](C1)[N+]21CCCC1)C(O)(c1ccccc1)c1ccccc1", "note": "(stereo not given in full)", "activity change, negative = inhibition": "2.86% (inactive)"}
{"smiles": "CN1CCC(=C2c3ccccc3CCc3sccc32)CC1", "Potency": "inactive"}
{"smiles": "CCOC(=O)c1c(C)n(C)c2ccc(O)cc12", "activity change, negative = inhibition": "-6.86% (inactive)"}
{"smiles": "C=C(c1ccc(C(=O)O)cc1)c1cc2c(cc1C)C(C)(C)CCC2(C)C", "Potency": "22.4 µM (active)"}
{"smiles": "C[Se]CCC(N)C(=O)O", "note": "(stereo not given)", "activity change, negative = inhibition": "2.5% (inactive)"}
{"smiles": "CCN(CCO)CCCC(C)Nc1ccnc2cc(Cl)ccc12", "note": "(stereo not given)", "Potency": "inactive"}
{"smiles": "Cc1cc2cc3c(C)cc(=O)oc3c(C)c2o1", "activity change, negative = inhibition": "-8.32% [at 54.9 µM] (inactive)"}
{"smiles": "CCCc1cc(=O)[nH]c(=S)[nH]1", "Potency": "inactive"}
{"smiles": "C=CCc1cc(OC)c(O)c(C(=O)NCCO)c1", "activity change, negative = inhibition": "-2.35% (inactive)"}
{"smiles": "CCC1=C(C)CN(C(=O)NCCc2ccc(S(=O)(=O)NC(=O)NC3CCC(C)CC3)cc2)C1=O", "note": "(stereo not given)", "Potency": "inactive"}
{"smiles": "CS(=O)(=O)OCCCCOS(C)(=O)=O", "Potency": "inactive"}
{"smiles": "NS(=O)(=O)c1cc(C(=O)O)c(NCc2ccco2)cc1Cl", "Potency": "inactive"}
{"target": "DNA dC->dU-editing enzyme APOBEC-3G (Homo sapiens) (UniProt Q9HC16)", "sequence (Q9HC16 whole entry, looked up)": "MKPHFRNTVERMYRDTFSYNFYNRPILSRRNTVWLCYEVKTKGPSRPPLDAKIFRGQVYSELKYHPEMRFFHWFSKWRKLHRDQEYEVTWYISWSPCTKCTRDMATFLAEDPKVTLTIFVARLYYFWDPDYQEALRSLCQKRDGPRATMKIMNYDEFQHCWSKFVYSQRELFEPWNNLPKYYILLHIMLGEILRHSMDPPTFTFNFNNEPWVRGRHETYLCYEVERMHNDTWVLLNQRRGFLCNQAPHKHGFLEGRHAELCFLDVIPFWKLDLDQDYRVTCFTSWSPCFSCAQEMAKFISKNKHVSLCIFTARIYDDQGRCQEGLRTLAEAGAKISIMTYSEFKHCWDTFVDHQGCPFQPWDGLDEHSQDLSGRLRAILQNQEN", "assay": "qHTS for inhibitors of Vif-A3G interactions: Validation (AID 588379); also: 0% is about no effect", "conditions": "Vif-A3G protein interaction assay; series mostly up to 46.1 µM; activity change, negative = inhibition: at the top concentration", "in_short": "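Yellow fluorescence (Ex 488, Em 500-530) of Vif-coexpressing HeLa A3G-eYFP cells, scanned by Acumen cytometer, reports blocked A3G degradation. Cells plated at 700/well overnight at 37 deg C before compound addition, then a further overnight compound incubation at 37 deg C.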"}
{"smiles": "CCN(CC)CCOc1ccc(Cc2ccccc2)cc1", "activity change, negative = inhibition": "-1.73% (inactive)"}
{"smiles": "COC(=O)C1=C(C)NC(C)=C(C(=O)OC(C)C)C1c1cccc2nonc12", "note": "(stereo not given)", "activity change, negative = inhibition": "-0.41% (inactive)"}
{"smiles": "CCOC(=O)C1=C(O)C(=O)N(Cc2ccccc2)C1", "activity change, negative = inhibition": "-0.731% (inactive)"}
{"smiles": "O=C(NCCO[N+](=O)[O-])c1cccnc1", "activity change, negative = inhibition": "-6.62% (inactive)"}
{"smiles": "COc1c2occc2cc2ccc(=O)oc12", "activity change, negative = inhibition": "-3.24% (inactive)"}
{"smiles": "CC(=O)Nc1ccc(O)cc1", "activity change, negative = inhibition": "-0.682% (inactive)"}
{"target": "Estrogen receptor (Homo sapiens) (UniProt P03372)", "sequence (P03372 whole entry, looked up)": "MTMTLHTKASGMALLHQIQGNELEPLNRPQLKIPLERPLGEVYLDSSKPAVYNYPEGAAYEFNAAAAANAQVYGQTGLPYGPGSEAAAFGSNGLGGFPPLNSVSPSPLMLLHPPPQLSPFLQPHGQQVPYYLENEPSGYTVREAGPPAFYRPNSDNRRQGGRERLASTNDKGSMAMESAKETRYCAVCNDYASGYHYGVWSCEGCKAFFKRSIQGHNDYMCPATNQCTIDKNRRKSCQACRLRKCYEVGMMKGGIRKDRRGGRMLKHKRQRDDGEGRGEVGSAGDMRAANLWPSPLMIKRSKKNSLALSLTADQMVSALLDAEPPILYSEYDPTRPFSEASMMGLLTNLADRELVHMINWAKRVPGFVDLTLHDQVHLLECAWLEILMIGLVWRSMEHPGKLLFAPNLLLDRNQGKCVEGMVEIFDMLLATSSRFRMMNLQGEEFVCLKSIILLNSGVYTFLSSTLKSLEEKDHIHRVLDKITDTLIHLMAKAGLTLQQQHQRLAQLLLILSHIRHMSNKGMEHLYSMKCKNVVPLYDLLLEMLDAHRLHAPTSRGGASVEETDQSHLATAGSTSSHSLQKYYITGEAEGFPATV", "assay": "qHTS assay for small molecule antagonists of estrogen receptor alpha signaling (AID 588513; active = well fitted curve in the direction sought with a large enough effect in the signal ratio, with a control signal flat, not every such curve was filed as active; the % refers to the signal ratio; also: % is scaled to controls: 0 for no effect and ±100 for the full control effect)", "conditions": "ER-alpha-UAS-bla HEK293, beta-lactamase ratio, antagonist mode; series mostly up to 76.9 µM; activity, negative = inhibition: at the top concentration", "in_short": "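ER-alpha-UAS-bla GripTite HEK 293 cells in 2% charcoal/dextran-treated FBS medium; compounds titrated (1:2, duplicate), then stimulated with 0.5 nM 17-beta-estradiol for 18 h at 37C. CCF4 beta-lactamase fluorescence; Hill-fit IC50 and efficacy.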"}
{"smiles": "CCc1nc(N)nc(N)c1-c1ccc(Cl)cc1", "activity, negative = inhibition": "-32.4% (inactive)"}
{"smiles": "COC(=O)[C@H](Cc1ccccc1)NC(=O)[C@@H](N)CC(=O)O", "note": "(H-Asp-Phe-OMe)", "outcome": "inactive"}
{"smiles": "c1ccc2[nH]c(-c3cscn3)nc2c1", "outcome": "inactive"}
{"smiles": "Cc1ccc(C)c(OCCCC(C)(C)C(=O)O)c1", "outcome": "inactive"}
{"smiles": "CCCc1cc(=O)[nH]c(=S)[nH]1", "outcome": "inactive"}
{"smiles": "CS(=O)(=O)OCCCCOS(C)(=O)=O", "outcome": "inactive"}
{"smiles": "NS(=O)(=O)c1cc(C(=O)O)c(NCc2ccco2)cc1Cl", "outcome": "inactive"}
